# FBA Mtb inh – inhibitors of M. tuberculosis fructose-bisphosphate aldolase | purified M. tuberculosis FBA, fluorescence read-out | inhibition, % at 1 µM | actives 2.3% (n = 360,000); in the data active = inhibition above about 27%;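 note: 0% = vehicle and 100% = reference inhibitor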
# Target sequence (P9WQA3 whole entry, looked up): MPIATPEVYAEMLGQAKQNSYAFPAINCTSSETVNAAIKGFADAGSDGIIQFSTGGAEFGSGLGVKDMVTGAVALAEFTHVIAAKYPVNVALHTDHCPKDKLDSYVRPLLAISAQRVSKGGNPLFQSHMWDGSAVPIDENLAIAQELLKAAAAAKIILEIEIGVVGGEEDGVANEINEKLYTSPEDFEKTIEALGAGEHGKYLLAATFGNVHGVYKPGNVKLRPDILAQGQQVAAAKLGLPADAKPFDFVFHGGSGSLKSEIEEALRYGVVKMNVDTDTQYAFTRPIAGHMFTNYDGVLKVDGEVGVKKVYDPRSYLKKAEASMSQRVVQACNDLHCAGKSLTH
# GDH-TPI inh – GDH-TPI coupled enzyme inhibition counter-screen. GDH-TPI coupled enzyme counterscreen, NADH absorbance. inhibition, % at 4.8 µM. actives 1.2% (n = 360,000). AID 588335;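 note: 0% = DMSO wells and 100% = wells lacking the enzyme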
# CCHF vOTU inh – blocks the CCHF virus ovarian tumor domain protease; CCHFV vOTU protease, Pep-AMC fluorescence; inhibition, % at 11.5 µM; actives 0.55% (n = 370,000); note: 0% = vehicle wells with enzyme and 100% = no enzyme wells
# Mtb bLac sens – beta-lactam sensitization of Mtb H37Rv; M. tuberculosis H37Rv growth with meropenem, percent inhibition; inhibition, % at 25 µM; actives 0.27% (n = 330,000); call rule not given here;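 note: growth measured after seven days incubation then overnight dye step; 0% = bacteria only wells and 100% = bacteria with antibiotic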
# RecA intein inh – inhibitors of M. tuberculosis RecA intein splicing. cell-free RecA intein splicing, fluorescence. P9WHJ3. inhibition, % (no concentration beside the values). actives 0.75% (n = 290,000); in the data active = inhibition above about 30%;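 note: 0% = vehicle wells and 100% = reference inhibitor control wells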
# An asterisk follows results filed as active; ? = inconclusive; / = no result given; + = active, no number. In the library only some 4.2% were active in any assay of this set; here they are far more common. Cut-off read from the data, not from the text of the source, unless noted: active = inhibition above about 30%; inactive = the rest.
SMILES,FBA Mtb inh,GDH-TPI inh,CCHF vOTU inh,Mtb bLac sens,RecA intein inh
Cc1ccc2cc3cc(C(=O)NCCCN4CCCC4)oc3nc2c1,127*,38*,-130,4,-4
CCCc1cc(=O)oc2c(CNc3ccc(OCC)cc3)c(O)ccc12,165*,9,-131,97,-42
CCc1c(-c2cccc(Br)c2)ncn1CCc1ccccc1OC,/,/,7,/,/
CCOC(=O)c1ccc(N)cc1,-1,0,-3,-2,/
Nc1ccc(-c2ncc(-c3ccccc3)o2)cc1,+,27,-351,11,2
CN(C)c1ccc(C(=O)c2ccc(N(C)C)c3ccccc23)cc1,-1,34*,6,76,0
O=C(Nc1ccc(Cl)cc1)c1nc[nH]c1C(=O)NCCCNC(=O)c1[nH]cnc1C(=O)Nc1ccc(Cl)cc1,/,/,/,1,/
CC1(C)Nc2ccccc2C(=O)N1NC(=O)c1ccccc1,11,8,-23,3,2
CCC(=O)Nc1cc(-c2nn(C)c(=O)c3ccccc23)ccc1N1CCOCC1,-3,4,-1,-4,1
Cc1ccc(-c2nc(C#N)c(N3CCC(C(N)=O)CC3)o2)cc1,179*,15,-56,0,-3
Cc1cc(Nc2cccc(F)c2)cc(=O)n1-c1cccc(F)c1,/,/,2,/,/
O=c1oc(-c2ccc(O)c(O)c2)cc2cccc(O)c12,-1,13,-1,-2,/
CCN(CC)c1ccc(/C=C2\C(=O)NC(=O)N(CC3CCCO3)C2=O)cc1 (stereo not given),-1,33*,13,0,0
COc1ccc2[nH]c(C(=O)Nc3ccc(F)cc3Br)cc2c1,6,32*,-8,11,1
O=C(N/N=C\c1ccc(S(=O)(=O)O)o1)c1ccc2c(c1)OCO2,1,41*,3,-3,-2
Nc1nonc1-c1nc2ccccc2n1CC(=O)Nc1ccccc1,0,22,5,-8,0
Cc1noc(/C=C/N(C)C)c1S(=O)(=O)N1CCCC(C(=O)NC(C)c2ccccc2)C1 (stereo not given),0,37*,1,?,-1
COC(=O)C1CN(Cc2ccccc2)CCS(=O)(=O)N1Cc1ccc(OC)cc1 (stereo not given),/,/,3,/,/
Cc1c(N/C=C/C(=O)C(F)(F)F)c(=O)n(-c2ccccc2)n1C,0,11,-8,-2,-6
Cc1cc(OCc2cc(C(=O)NC3CCC3)no2)cc(C)c1Cl,46*,3,/,13,0
Cc1ccc2nc(C)c(C(=O)N/N=C/c3cccs3)n2c1,1,37*,9,3,0
O=S(=O)(N/N=C\c1cccnc1)c1ccccc1,1,5,-9,5,3
O=C(c1cc(-c2ccccc2)nc2ccccc12)N1CCCC1,3,-5,7,3,-1
CC1CCC2(CCC(=O)N2CCCOC(=O)Nc2cccc(C(F)(F)F)c2)CC1 (stereo not given),/,/,6,/,/
COc1cc(/C=C(\C#N)C(=O)Nc2cccc(C(=O)O)c2)ccc1OCc1ccc(F)cc1,0,36*,14,8,4
SMILES,FBA Mtb inh,GDH-TPI inh,CCHF vOTU inh,Mtb bLac sens,RecA intein inh
CC(=O)NC1C(=O)N(CCN2CCOCC2)c2ccc(C)cc21 (stereo not given),0,-2,/,-7,65*
CC1CCC(C)(NS(=O)(=O)OCC(Cl)(Cl)Cl)CC1 (stereo not given),4,2,14,-4,7
CS(=O)(=O)N(CC(=O)NCCSCc1ccccc1)c1ccccc1Br,1,3,0,2,-1
O=C(N/N=C/c1cc([N+](=O)[O-])ccc1O)c1ccc2c(c1)OCCO2,1,32*,5,69,-12
CN(C)c1oc(-c2ccco2)nc1C#N,127*,16,-19,-6,0
CC(C)CCn1c(N)c(C(=O)OCC2CCCO2)c2nc3ccccc3nc21 (stereo not given),134*,8,-55,89,-139
CC(=O)Nc1ccc(NC(=O)CCNC(=O)c2ccccc2Cl)cc1,2,3,-6,-1,0
COC(=O)Cn1c(=NC(=O)c2ccc(S(=O)(=O)N3CCOCC3)cc2)sc2cc(S(N)(=O)=O)ccc21,2,32*,-7,2,1
Cn1c(=O)c2c(nc(NCc3ccc4c(c3)OCO4)n2C)n(C)c1=O,0,3,9,6,-2
COC(=O)[C@]12C[C@H](CC(=O)NCC34CC5CC(CC(C5)C3)C4)C(=O)N(Cc3ccccc3)C1=C[C@H](COCc1ccccc1)O[C@@H]2C,/,/,4,/,/
Nc1ncc([N+](=O)[O-])cc1Br,0,52*,12,-5,0
CN1CCN(C(=O)c2cc3c(=O)n4ccccc4nc3s2)CC1,+,10,-286,-4,-106
